Results published in PubChem BioAssay (NCATS).
Results filed as inconclusive are left out. Activity calls are given as the source filed them. Calls follow the shape of the dose curve; as a rule, active = well fitted inhibition curve with a large enough effect; inconclusive = small, poorly fitted or top-dose-only effect; inactive = no such curve, though single readings can be large or run the other way. Square brackets hold non-standard residues; d marks the D form. Peptide text beside a SMILES is read from it. ξ: configuration not given here. ξPhe(βξ-Me) = CC(c1ccccc1)C(N)C(=O)O; GABA = NCCCC(=O)O

molecular target: Retinaldehyde dehydrogenase 3 (Homo sapiens) (UniProt P47895); assay: qHTS for Inhibitors of the Aldehyde Dehydrogenase Family (ALDH1A3) Primary screen (AID 2061315); conditions: ALDH inhibition qHTS; series mostly up to 56 µM; activity change, negative = inhibition: at the top concentration;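 also: plate controls were DMSO vehicle for no effect and reference inhibitor for full effect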

SMILES | activity change, negative = inhibition
CCCCNc1ncc(C(=O)NCc2ccc(-n3ccnc3)cc2)c(NC2CCC(O)CC2)n1 (stereo not given) | 7.24% (inactive)
O=C(Cc1ccc(-c2ccccc2)cc1)NC1CCC1 | 7.02% (inactive)
C/C=C(\C)C(=O)OCC1OC(OC2OC(COC(=O)/C(C)=C/C)C(OC3OC(CO)C(OC(=O)/C(C)=C/C)C(OC(=O)/C(C)=C/C)C3O)C(O)C2O)C(O)C(O)C1OC1OC(CO)C(OC(=O)/C(C)=C/C)C(OC(=O)/C(C)=C/C)C1O (stereo not given) | 17.9% [at 16.9 µM] (inactive)
CCOc1ccc(S(=O)(=O)N2CCCCCC2)c2ccccc12 | 2.63% (inactive)
CCNC1(C(N)=O)CN(c2nc(C)nc3c(-c4ccc(Cl)cc4)c(-c4ccccc4Cl)nn23)C1 | 5.91% (inactive)
COc1cc(/C=C/C(=O)OC[C@H]2O[C@@](CO)(O[C@H]3O[C@H](CO)[C@@H](O)[C@H](O)[C@H]3O)[C@@H](OC(=O)/C=C/c3ccc(O)c(OC)c3)[C@@H]2O)ccc1O | -16.3% [at 16.9 µM] (inactive)
OCC1=CC[C@@H]2C=CO[C@@H](O[C@@H]3O[C@H](CO)[C@@H](O)[C@H](O)[C@H]3O)[C@H]12 | 19.1% (inactive)
CC1CCC2(C(=O)OC3OC(CO)C(O)C(O)C3O)CCC3(C(=O)O)C(=CCC4C5(C)CCC(OC6OC(C)C(O)C(O)C6O)C(C)(C)C5CCC43C)C2C1C (stereo not given) | 3.48% [at 16.9 µM] (inactive)
CC1NC(=O)CCCNC(=O)C(Cc2c[nH]c3ccccc23)NC(=O)C(C)NC(=O)C(C(C)C)NC(=O)C(C(C)c2ccccc2)NC(=O)C(C(C)C)NC1=O (stereo not drawn) (cyclo([GABA]AV[ξPhe(βξ-Me)]VAW); configuration not given here) | 6.64% [at 16.9 µM] (inactive)
C[C@@H]1O[C@@H](O[C@H]2[C@H](OC(=O)[C@]34CCC(C)(C)C[C@H]3C3=CCC5[C@@]6(C)C[C@H](O)[C@H](O[C@@H]7O[C@H](CO)[C@@H](O)[C@H](O)[C@H]7O)[C@@](C)(CO)C6[C@H](O)C[C@@]5(C)[C@]3(C)C[C@H]4O)OC[C@H](O)[C@@H]2O)[C@H](O)[C@H](O)[C@H]1O[C@@H]1OC[C@@H](O)[C@H](O[C@H]2OC[C@](O)(CO)[C@H]2O)[C@H]1O (stereo not given in full) | -7.49% [at 11.2 µM] (inactive)
CC1=C(CO)C2(C)CCCC(C)(C)C2C(O)C1O (stereo not given) | -0.063% (inactive)
CC1=C2C(O)C(=O)OC(c3ccoc3)C2(C)CCC1O (stereo not given) | -8.65% (inactive)
C=CC(C)(O)CO[C@@H]1O[C@H](CO)[C@@H](O)[C@H](O)[C@H]1O (stereo not given in full) | -3.56% (inactive)
CC(O)/C=C/C1C(C)C(O[C@@H]2O[C@H](CO)[C@@H](O)[C@H](O)[C@H]2O)C(O)CC1(C)C (stereo not given in full) | -5.96% (inactive)
C[C@H]1/C=C/C=C/C=C/C=C/C=C/[C@@H](O)[C@H](C(=O)O)[C@H](O)C[C@H](O)CCC[C@H](O)C[C@H](O)C[C@H](O)[C@@H](C)C(=O)O[C@@H]1C | -5.13% [at 16.9 µM] (inactive)
CC1OC(OC2C(CO)OC(OCC3OC(OC(=O)C45CCC(C)(C)CC4C4=CCC6C7(C)CCC(OC8OC(CO)C(O)C(OC9OC(CO)C(O)C(O)C9O)C8O)C(C)(C)C7CCC6(C)C4(C)CC5)C(O)C(O)C3O)C(O)C2O)C(O)C(O)C1OC1OC(CO)C(O)C(O)C1O (stereo not given) | 7.19% [at 11.2 µM] (inactive)
CC(=O)N[C@H]1[C@H](O[C@H]2CC[C@@]3(C)C(CC[C@]4(C)C3CC=C3C5CC(C)(C)CC[C@]5(C(=O)O)C(O)C[C@]34C)C2(C)C)O[C@H](CO[C@@H]2O[C@H](C)[C@H](O)[C@H](O)[C@H]2O[C@@H]2OC[C@@H](O)[C@H](O)[C@H]2O)[C@@H](O)[C@@H]1O (stereo not given in full) | -1.41% [at 16.9 µM] (inactive)
COc1ccc(CCc2nc3cc(-c4c(C)noc4C)ccc3n2CC(C)N2CCOCC2)cc1Cl (stereo not given) | 5.04% (inactive)
CC1(C)CCCC2(C)C1CC=C1C(=O)OC(O)C12O (stereo not given) | -11.7% (inactive)
C=CC1(C)CC(O)C2(CCC3C(C)(C(=O)O)CCCC3(C)C2=O)C1 (stereo not given) | -8.01% (inactive)

SMILES | activity change, negative = inhibition
C/C=C(\C)C(=O)O[C@@H]1[C@@H](C)[C@]2(O)[C@@H]3C=C(C)C(=O)[C@H]3CC(CO)=C[C@H]2C2C(C)(C)[C@@]21OC(=O)C(C)CC (stereo not given in full) | -2.19% [at 28 µM] (inactive)
CC(=O)OC[C@]12[C@H](OC(C)=O)[C@H](OC(=O)c3ccccc3)[C@@H]3[C@@H](OC(C)=O)[C@]1(OC3(C)C)[C@H](C)C[C@H](OC(C)=O)[C@@H]2OC(=O)c1ccccc1 | 15.3% [at 16.9 µM] (inactive)
CC(C)(O)/C=C/C(=O)[C@](C)(O)[C@H]1[C@H](O)C[C@@]2(C)[C@@H]3CC=C4[C@@H](C=C(O[C@@H]5O[C@H](CO)[C@@H](O)[C@H](O)[C@H]5O)C(=O)C4(C)C)[C@]3(C)C(=O)C[C@]12C | 6.76% [at 16.9 µM] (inactive)
CC(C)CC(=O)OC[C@@]1(O)C[C@@]23CC[C@H]4[C@@](C)(CCC[C@@]4(C)C(=O)O)[C@@H]2CC[C@@H]1C3 | 17.7% [at 28 µM] (inactive)
COC(=O)C[C@@H]1C(C(=O)O)=CO[C@@H](O[C@@H]2O[C@H](CO)[C@@H](O)[C@H](O)[C@H]2O)/C1=C\COC(=O)/C=C/c1ccc(O)c(OC)c1 | -14.5% [at 16.9 µM] (inactive)
COc1ccc(CCO[C@@H]2O[C@H](CO[C@@H]3OC[C@H](O)[C@H](O)[C@H]3O)[C@@H](O)[C@H](O)[C@H]2O)cc1 | -10.5% [at 28 µM] (inactive)
CC1(C)CC[C@]2(C(=O)O)CC[C@]3(C)C(=CCC4[C@@]5(C)C[C@@H](O)[C@H](O)[C@](C)(CO)C5CC[C@]43C)[C@@H]2[C@@H]1O (stereo not given in full) | 9.48% [at 28 µM] (inactive)
C=C1C(=O)OC2CC(C)C(CCC(C)=O)=CCC12 (stereo not given) | 6.04% (inactive)
COc1ccc(C2Oc3c(OC)cc(CCCO)cc3C2COC2OC(CO)C(O)C(O)C2O)cc1OC (stereo not given) | -14.1% [at 28 µM] (inactive)
CC/C=C\[C@H](O)[C@H](O)C1=C(C)C(=O)[C@]2(O1)C(=O)N[C@@](OC)(C(=O)c1ccccc1)[C@@H]2O | -14.3% [at 28 µM] (inactive)
CCCCC1CCN(CCCC(=O)c2ccccc2C)CC1 | -9.06% (inactive)
COc1cc(O)c2c(c1)C1=C[C@H](O)[C@@H](O)C[C@]1(C)OC2=O | -6.24% (inactive)
NC(=O)C1=CC2C3C=CC2C(OC3=O)O1 (stereo not given) | -2.46% [at 81.8 µM] (inactive)
CC(=O)/C=C/C1(O)C(C)CC(O[C@@H]2O[C@H](CO)[C@@H](O)[C@H](O)[C@H]2O)CC1(C)C (stereo not given in full) | -9.5% [at 28 µM] (inactive)
CCCCC1CCC(c2nc(-c3ccncc3)no2)CC1 (stereo not given) | -6.25% (inactive)
O=C(N/N=C/c1ccc(O)c(O)c1)c1cc2ccccc2cc1O | 4.39% [at 16.9 µM] (inactive)
N#Cc1ccc(-c2ccc(S(=O)(=O)Nc3cccc(N)n3)cc2)cc1 | -24.9% (inactive)
C=C1/C(=C/C=C2\CCC[C@]3(C)[C@@H]([C@H](C)CC[C@@H](O)C(C)(C)O)CC[C@@H]23)C[C@@H](O)C[C@@H]1O | -3.21% (inactive)
CC(=O)OC(C)(C)/C=C/C(=O)[C@](C)(O)C1[C@H](O)C[C@@]2(C)[C@@H]3CC=C4[C@@H](C[C@H](O[C@@H]5O[C@H](CO)[C@@H](O)[C@H](O)[C@H]5O)C(=O)C4(C)C)[C@]3(C)C(=O)C[C@]12C (stereo not given in full) | -11.9% [at 16.9 µM] (inactive)
CC(=O)O[C@@H]1[C@H](O[C@@H]2O[C@H](CO)[C@@H](O)[C@H](O)[C@H]2O)[C@@H](O[C@@H]2O[C@@H](C)[C@H](O)[C@@H](O[C@@H]3O[C@H](CO)[C@@H](O)[C@H](O)[C@H]3O)[C@H]2O)[C@H](OC(=O)C23CCC4(C)C(=CCC5C6(C)CC(O)C(O[C@@H]7O[C@H](C(=O)O)[C@@H](O)[C@H](O)[C@H]7O)C(C)(C(=O)O)C6CCC54C)C2CC(C)(C)CC3O)O[C@@H]1C (stereo not given in full) | -5.68% [at 11.2 µM] (inactive)
